Results published in PubChem BioAssay AID687022 (Broad Institute, 2013).
The campaign covered roughly 1,000 compounds. About 360 (36%) were called active.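 How the source made its calls: active means Fitted curve of melting temperature shift crosses the 1.0 threshold at or below the sample's highest valid tested concentration; inconclusive means Flat fit with activity 30 to 70, or invalid fit; inactive means Opposite direction, flat within 30, or no crossing.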 These entries were drawn from the full list.

The compounds below were run against Fibroblast growth factor 22 (Homo sapiens) (UniProt Q9HCT0) (assay: FGF22 ligand-induced thermal stabilization – biophysical, thermal shift, cherry-pick, FGF22 synaptogenesis inhibitor project, dose response (AID 687022; further: reference of the scale not given here)). Conditions: recombinant FGF22 thermal shift, SYPRO orange melting; series mostly up to 38 µM; Tm shift activity: at the top concentration.
Fibroblast growth factor 22 (Homo sapiens), sequence (Q9HCT0 whole entry, looked up): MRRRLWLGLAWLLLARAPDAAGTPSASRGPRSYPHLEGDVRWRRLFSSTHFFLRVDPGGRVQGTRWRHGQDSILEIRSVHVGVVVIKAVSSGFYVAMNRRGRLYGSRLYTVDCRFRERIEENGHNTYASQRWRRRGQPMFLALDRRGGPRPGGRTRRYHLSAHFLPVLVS

Compound	Tm shift activity
CN(C)CC(=O)Nc1ccc2c(c1)[C@@H]1C[C@H](CC(=O)N(C)C)O[C@@H](CO)[C@@H]1O2	0.094% (inactive)
O=C1COc2ccc(S(=O)(=O)N3CCCC3)cc2N1	-0.074% (inactive)
C[C@H]1CN([C@@H](C)CO)C(=O)c2cc(NS(=O)(=O)c3cn(C)cn3)ccc2O[C@H]1CN(C)Cc1ccccc1	-0.139% (inactive)
OC[C@H]1[C@@H](c2ccc(-c3cccnc3)cc2)[C@@H]2CN(Cc3ccccn3)CCCCN12	-0.15% (inactive)
O=C(C[C@H]1CC[C@H]2[C@@H](COC[C@@H](O)CN2C(=O)C2CC2)O1)NCc1ccncc1	-0.062% [at 42 µM] (inactive)
Cc1nn(C)cc1NC(=O)C[C@H]1CC[C@@H]2[C@@H](COc3ccc(NC(=O)NC(C)C)cc3C(=O)N2C)O1	-0.291% (inactive)
COc1cccc(NC(=O)N[C@H]2C=C[C@@H](CC(=O)N3CCN(C)CC3)O[C@H]2CO)c1	0.241% [at 42 µM] (inactive)
O=C1C=CCCN1S(=O)(=O)/C=C/c1ccccc1	0.169% (inactive)
CCOc1ccc(C(=O)CCC(=O)Nc2ccc(C)cn2)cc1	0.045% (inactive)
CCC(CC)CN1CCC(CN2C(=O)C(=O)NC[C@@H]2CC(C)C)CC1	0.023% (inactive)
O=C(C[C@H]1C[C@@H]2c3cc(NC(=O)NC4CCCC4)ccc3O[C@@H]2[C@H](CO)O1)NC1CCCC1	-0.22% (inactive)
Nc1nccc(-c2ccc(-n3cccc3)cc2)n1	-0.117% (inactive)
CO[C@H]1CN(C)C(=O)c2ccc(NS(=O)(=O)c3ccc(Cl)cc3)cc2OC[C@@H](C)N(C(=O)NC(C)C)C[C@H]1C	-0.141% [at 42 µM] (inactive)
COCCNC(=O)CCc1nnc2ccc(N3CCC(C)CC3)nn12	-0.14% (inactive)
CC(C)(C)NC(=O)N1CCC(CO)(Cc2ccccc2Cl)CC1	-0.024% (inactive)
CC(=O)N1[C@H](CO)[C@H](c2ccccc2)[C@H]1CN(C(=O)c1cccc(F)c1)C(C)C	-0.225% (inactive)
Cc1noc(C)c1S(=O)(=O)Nc1ccc2c(c1)CC(=O)N([C@@H](C)CO)C[C@@H](C)[C@@H](CN(C)Cc1ccc(Cl)c(Cl)c1)O2	-1.12% [at 42 µM] (inactive)
CCCNC(=O)N1[C@@H]2CN(C(=O)c3ccccc3)c3ccccc3[C@@H]2[C@@H]1CO	0.376% [at 42 µM] (inactive)
O=C(O)C1CSC(c2ccc3c(c2)OCO3)N1 (stereo not drawn)	0.16% (inactive)
OC[C@@H]1[C@H](c2ccc(Br)cc2)[C@@H]2CN(Cc3cncnc3)CCCCN12	-0.264% [at 42 µM] (inactive)
CO[C@H]1CN(C)C(=O)c2cc(NC(=O)CC(F)(F)F)ccc2OC[C@@H](C)N(C(C)=O)C[C@H]1C	-0.187% [at 42 µM] (inactive)
CNC[C@H]1Oc2ccc(NC(=O)Nc3ccc(OC)cc3)cc2C(=O)N([C@H](C)CO)C[C@@H]1C	-0.083% [at 42 µM] (inactive)
CNC[C@@H]1Oc2c(NS(=O)(=O)c3ccc(OC)cc3)cccc2C(=O)N([C@@H](C)CO)C[C@@H]1C	-0.136% (inactive)
COc1ccc(S(=O)(=O)N(C)C[C@@H]2Oc3c(NC(=O)c4cc(C)nn4C)cccc3C(=O)N([C@H](C)CO)C[C@H]2C)cc1	-0.141% [at 42 µM] (inactive)
COc1ccc(S(=O)(=O)N/N=c2\oc3c(OC)cccc3cc2S(=O)(=O)c2ccc(C)cc2)cc1OC	0.599% (inactive)
O=C(N[C@H]1CC[C@@H](CCNS(=O)(=O)c2ccc(F)cc2)O[C@H]1CO)C1CCCC1	-0.05% [at 42 µM] (inactive)
CN1C(=O)c2cc(NC(=O)Cc3ccccc3)ccc2OC[C@@H]2O[C@H](CC(=O)O)CC[C@H]21	-0.126% (inactive)
CO[C@@H]1CN(C)C(=O)c2cc(NC(=O)NC(C)C)ccc2OC[C@@H](C)N(C)C[C@@H]1C	-0.329% (inactive)
